Several values for one entry are separate records, joined by “and”; a condition that tells them apart may be missing. Identical values can stand only once. Inconclusive results are not listed. Activity calls are given as the source filed them. Unless noted, the call rests on the fitted dose curve.
What was measured:
[1] = qHTS for Inhibitors of the Functional Ribonucleoprotein Complex (vRNP) of Lassa (LASV) Arenavirus: LASV Primary Screen - GLuc reporter signal (AID 1347082; calls by dose curve; tested in HEK293 reporter line; further: nearly all actives have a fitted effect of over 60% in size; further: potency means the concentration at half of the fitted maximal effect)
[2] = qHTS for Inhibitors of the Functional Ribonucleoprotein Complex (vRNP) of Lassa (LASV) Arenavirus: Viability assay - alamar blue signal for LASV Primary Screen (AID 1347083; calls by dose curve; tested in HEK293 reporter line; further: nearly all actives have a fitted effect of over 80% in size; further: potency means the concentration at half of the fitted maximal effect)
[3] = qHTS for Inhibitors of the Functional Ribonucleoprotein Complex (vRNP) of Lymphocytic Choriomeningitis Arenaviruses (LCMV): Viability assay - alamar blue signal for LCMV Primary Screen (AID 1347085; calls by dose curve; tested in HEK293 reporter line; further: nearly all actives have a fitted effect of over 80% in size; further: potency means the concentration at half of the fitted maximal effect)
[4] = Primary qHTS for Huh7 cytotoxicity: counterscreen for inhibitors of MERS-S pseudotyped particle cell entry (AID 1479147); conditions: outcome: dose series up to 57.1 µM unless noted
[5] = Primary qHTS for inhibitors of MERS-S pseudo-typed particle cell entry (AID 1479149); further: nearly all actives have a fitted effect of over 60% in size
[6] = Primary qHTS for Vero E6 cytotoxicity: counterscreen for inhibitors of SARS-S pseudo-typed particle cell entry (AID 1479150); conditions: outcome: dose series up to 57.1 µM unless noted
[7] = Cytotoxicity counterscreen for inhibitors of SARS-CoV-2 cell entry (AID 1645845); further: nearly all actives have a fitted effect of over 50% in size; further: potency means the concentration at half of the fitted maximal effect
Outline: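 Counterscreen run in the same HEK293-ACE2 line as the pseudotyped-particle entry assay, without particles. Viability after 48 h at 37 C was read as ATP luminescence, scaled between cell-containing and cell-free wells.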

[8] = Primary qHTS to identify inhibitors of SARS-CoV-2 cell entry (AID 1645846); conditions: activity change, negative = inhibition: at 57.1 µM (top of the series) unless noted; further: nearly all actives have a fitted effect of over 45% in size
Outline: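 HEK293 cells stably expressing human ACE2, pre-treated 1 h with compound, then infected with MLV particles pseudotyped with Wuhan-Hu-1 spike (C-terminal 19-aa truncation). Luciferase luminescence after 48 h at 37 °C, normalised to spike PP and bald PP.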

[9] = biological target: Ubiquitin carboxyl-terminal hydrolase 1 (Homo sapiens) (UniProt O94782); experiment: Inhibitors of USP1/UAF1: Pilot qHTS (AID 504865; active means well fitted curve in the direction sought with a large enough effect; an effect the other way counts as inactive or inconclusive; further: potency means the concentration at half of the fitted maximal effect; nearly all actives have a fitted effect of over 35% in size)
Outline: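 USP1/UAF1 complex at 1 nM preincubated 15 min at room temperature with compound, then Ub-Rho substrate added at 150 nM final. Fluorescence (480/540 nm) read kinetically in 50 mM HEPES pH 7.8, 0.5 mM EDTA, 1 mM TCEP, 0.1 mg/ml BSA, 0.01% Tween-20.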

[10] = S16 Schwann cell PMP22 intronic element beta-lactamase assay (AID 624044); further: potency means the concentration at half of the fitted maximal effect; nearly all actives have a fitted effect of over 15% in size
Outline: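 Beta-lactamase reporter under a PMP22 intronic regulatory element in stable S16 rat Schwann cells; 24 h compound exposure. 460 nm blue signal normalized between DMSO (0%) and potassium clavulanate, with 535 nm FRET tracking viability; curves classed by r2 and response.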

[11] = Primary qHTS for inhibitors of SARS-S pseudo-typed particle cell entry (AID 1479145); further: potency means the concentration at half of the fitted maximal effect; nearly all actives have a fitted effect of over 45% in size
[12] = qHTS profiling of the MIPE4 collection as inhibitors of Plasmodium falciparum (DD2) proliferation (Rep 2) (AID 743346; call rule not given here); conditions: P. falciparum Dd2 in erythrocytes, SYBR Green DNA, 72 h; at 28.5 µM (top of the series) unless noted
Outline: (§1)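 Parasite DNA was quantified by SYBR Green I fluorescence (ex 485, em 535 nm) after overnight lysis in saponin/Triton buffer at room temperature. Cultures at 0.3% parasitemia and 2.5% hematocrit were first exposed to compound for 72 h at 37 C; signals were normalised to artemisinin (0.29 uM) and vehicle wells.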

[13] = qHTS profiling of the MIPE4 collection as inhibitors of Plasmodium falciparum (HB3) proliferation (AID 743347; call rule not given here); conditions: P. falciparum HB3 in erythrocytes, SYBR Green DNA, 72 h; at 28.5 µM (top of the series) unless noted
Outline: as §1

[14] = biological target: Nucleoprotein (Lymphocytic choriomeningitis virus (strain Armstrong)) (UniProt P09992); experiment: qHTS for Inhibitors of the Functional Ribonucleoprotein Complex (vRNP) of Lymphocytic Choriomeningitis Arenaviruses (LCMV): LCMV Primary Screen - GLuc reporter signal (AID 1347086); further: nearly all actives have a fitted effect of over 70% in size
[15] = Validation screen for inhibitors of Lassa infection (AID 463096)
[16] = Inducers of the Endoplasmic Reticulum Stress Response (ERSR) in human glioma: Validation (AID 504836; active means well fitted curve in the direction sought with a large enough effect; an effect the other way counts as inactive or inconclusive)
Outline: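 Stably transfected U87-MG glioma cells carrying a GRP78-based luciferase sensor; 16 h compound incubation. Luminescence end-point read 10 min after Bright-Glo addition at room temperature.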

Sequence of Nucleoprotein (Lymphocytic choriomeningitis virus (strain Armstrong)) (P09992 whole entry, looked up): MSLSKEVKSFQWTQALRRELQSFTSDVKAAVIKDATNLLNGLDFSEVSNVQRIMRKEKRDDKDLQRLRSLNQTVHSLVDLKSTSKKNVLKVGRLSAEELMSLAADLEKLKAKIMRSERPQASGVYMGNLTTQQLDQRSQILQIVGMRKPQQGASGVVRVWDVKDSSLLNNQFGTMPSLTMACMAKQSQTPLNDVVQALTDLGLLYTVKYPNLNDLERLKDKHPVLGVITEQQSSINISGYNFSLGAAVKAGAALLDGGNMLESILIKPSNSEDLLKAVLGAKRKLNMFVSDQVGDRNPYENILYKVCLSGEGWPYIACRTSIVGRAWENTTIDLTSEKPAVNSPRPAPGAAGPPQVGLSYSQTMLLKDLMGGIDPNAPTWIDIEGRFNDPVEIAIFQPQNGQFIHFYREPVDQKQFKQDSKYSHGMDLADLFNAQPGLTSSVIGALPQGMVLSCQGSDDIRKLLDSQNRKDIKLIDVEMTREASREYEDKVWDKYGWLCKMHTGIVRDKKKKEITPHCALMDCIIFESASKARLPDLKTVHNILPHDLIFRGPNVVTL
Sequence of Ubiquitin carboxyl-terminal hydrolase 1 (Homo sapiens) (O94782 whole entry, looked up): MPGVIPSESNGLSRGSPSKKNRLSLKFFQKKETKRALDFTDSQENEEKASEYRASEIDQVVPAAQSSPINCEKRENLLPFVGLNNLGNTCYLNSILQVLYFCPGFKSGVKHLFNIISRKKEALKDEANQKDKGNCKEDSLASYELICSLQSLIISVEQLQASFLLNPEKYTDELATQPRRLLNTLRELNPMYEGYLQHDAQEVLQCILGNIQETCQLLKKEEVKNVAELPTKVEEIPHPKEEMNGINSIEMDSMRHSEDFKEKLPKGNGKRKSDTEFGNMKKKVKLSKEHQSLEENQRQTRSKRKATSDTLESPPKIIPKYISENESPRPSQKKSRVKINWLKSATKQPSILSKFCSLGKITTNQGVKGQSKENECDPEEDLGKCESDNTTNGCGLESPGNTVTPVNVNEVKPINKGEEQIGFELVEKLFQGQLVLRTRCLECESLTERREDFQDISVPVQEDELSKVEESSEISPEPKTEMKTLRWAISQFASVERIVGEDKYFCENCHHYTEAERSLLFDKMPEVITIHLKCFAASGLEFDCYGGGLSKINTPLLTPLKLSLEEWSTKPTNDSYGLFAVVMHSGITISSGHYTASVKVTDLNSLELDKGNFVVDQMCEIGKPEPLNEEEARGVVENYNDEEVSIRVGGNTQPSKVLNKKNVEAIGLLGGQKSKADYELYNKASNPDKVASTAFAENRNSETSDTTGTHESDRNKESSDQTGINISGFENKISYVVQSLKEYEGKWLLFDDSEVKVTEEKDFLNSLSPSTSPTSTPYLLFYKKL

CS(=O)(=O)c1ccc(C2=C(c3ccccc3)C(=O)OC2)cc1
-28.2% and -25.4%: activity change, negative = inhibition [8]
active: Potency [3] 27.3 µM
inactive: Potency [1] | Potency [2] | outcome [4] | Potency [5] | outcome [6] | Potency [7]

N#Cc1cc(NC(=O)Nc2nnc(-c3ccncc3)s2)ccc1-c1cn[nH]c1
active: Potency [3] 6.85 µM
inactive: Potency [1] | Potency [2] | Potency [7] | Potency [8]

COc1cccc2c1C(=O)c1c(O)c3c(c(O)c1C2=O)C[C@@](O)(C(=O)CO)C[C@@H]3O[C@H]1C[C@H](N)[C@H](OC2CCCCO2)[C@H](C)O1 (some centres undefined)
active: Potency [9] 44.7 µM | Potency [10] 5.62 µM | Potency [2] 6.11 µM | Potency [3] 6.85 µM | Potency [11] 7.94 µM | Potency [7] 12.6 µM
inactive: Potency [1] | Potency [5] | outcome [6]
-97.2% and -91.8%: activity change, negative = inhibition [8]

CC=C1C2C=C(C)CC1(N)c1ccc(=O)[nH]c1C2 (centres undefined)
79.2%: parasite growth, % of control (lower = inhibition) [12]
103%: growth, % of control [13]
inactive: Potency [1] | Potency [2] | Potency [3] | Potency [14]

CCOC(=O)C1=C(C)NC2=C(C(=O)CC(C)(C)C2)C1c1ccc(-c2ccccc2)cc1 (centres undefined)
inactive: Potency [1] | Potency [2] | Potency [3] | Potency [7]

CC(C)n1nc(-c2ccc3oc(N)nc3c2)c2c(N)ncnc21
-61%: activity change, negative = inhibition [8]
active: Potency [1] 0.0024 µM | Potency [2] 0.0019 µM | Potency [3] 0.0031 µM

CN(C)CCCC1(c2ccc(F)cc2)OCc2cc(C#N)ccc21 (centres undefined)
inactive: Potency [15] | outcome [16] | Potency [1] | Potency [2] | Potency [3] | outcome [4] | outcome [6] | Potency [7]

CC1=C(C(=O)Nc2cc3cn[nH]c3cc2F)C(c2ccc(Cl)cc2F)N=C(c2ccnc(Cl)c2)N1 (centres undefined)
inactive: Potency [1] | Potency [2] | Potency [3] | Potency [7]

Source: PubChem BioAssay (NCATS)
